# Test results from PubChem BioAssay (NCATS).
# A number with no mark means an inactive call. Inconclusive results are not listed. Activity calls are given as the source filed them. Unless noted, calls come from the whole dose curve; as a rule, active = well fitted curve in either direction with a large enough effect (not every such curve was filed as active); inconclusive = small, poorly fitted or top-dose-only effect, or another doubt; inactive = flat fitted curve, though single readings scatter.
# How the values were obtained:
# [1] = target: Lysosomal acid glucosylceramidase (Homo sapiens) (UniProt P04062); experiment: Glucocerebrosidase-p2 (AID 348; in the data active = potency below about 10 µM; note: potency is the fitted concentration of half-maximal effect); conditions: purified GBA, blue fluorogenic substrate, 40 min
# Procedure, shortened: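 Compounds titrated from 0.6 nM upwards against 0.2 nM enzyme in pH 5.9 citric acid/KH2PO4, taurocholate, tween-20; blue fluorogenic substrate 80 uM, 40 min room temperature, stopped and read Ex 365/Em 440 for AC50.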
# [2] = AP1 Signaling Pathway (AID 357); conditions: ME-180 AP-1-bla reporter, EGF-induced, beta-lactamase ratio, 5 h; at 7.69 µM (top of the series) unless noted; note: % is set by controls: 0 for no effect and ±100 for the full control effect
# Procedure, shortened: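 ME-180 cells with beta-lactamase reporter under AP-1 response element, stimulated with EC50 EGF; compounds tested in titration series, 5 h at 37 °C. CCF4 substrate added 2.5 h at room temperature; 460/530 nm emission ratio gave %activity and AC50.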
# [3] = target: Cytochrome P450 1A2 (Homo sapiens) (UniProt P05177); experiment: p450-cyp1a2 (AID 410; calls by dose curve; note: potency is the fitted concentration of half-maximal effect;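 for activity change, negative = inhibition: -100% = full effect of reference inhibitor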); conditions: recombinant CYP1A2, luciferin-ME demethylation, luminescence; series mostly up to 11.4 µM
# Procedure, shortened: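 Human CYP1A2 (20nM) demethylated Luciferin-ME at its Km (100uM) in 100mM KPO4. After 10 min compound preincubation, NADPH regeneration ran the reaction 60 min at room temperature. Luciferin was read by luminescence, normalized to 57 uM furafylline.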
# [4] = NFAT Signaling Pathway (AID 444); conditions: Jurkat NFAT-bla M1, carbachol, beta-lactamase ratio, 5 h; at 7.69 µM (top of the series) unless noted;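 note: carbachol stimulus at about its EC50 of 1 µM final; % is set by controls: 0 for no effect and ±100 for the full control effect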
# Procedure, shortened: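 Jurkat cells carrying an NFAT-driven β-lactamase reporter and co-transfected muscarinic M1 receptor were treated with compound plus carbachol (1 uM final, an EC50 level) for 5 h at 37 °C. CCF4 loading followed for 1 h at RT; 460/530 nm ratio gave %activity.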
# [5] = Stat Signaling Pathway (AID 446); conditions: ME-180 SIE beta-lactamase reporter, IL-6 stimulated, 5 h; at 7.69 µM (top of the series) unless noted;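 note: ME-180 cervical cancer cells given 40 pM IL-6 alongside compound; SIE-controlled beta-lactamase reporter measured as 460/530 nm FRET emission ratio; % is set by controls: 0 for no effect and ±100 for the full control effect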
# Procedure, shortened: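 Reporter line: ME-180 cervical carcinoma, SIE-beta-lactamase. Treatment: compound with 40 pM IL-6, 5 hrs, 37 C, in low-serum OPTI-MEM with 10 mM HEPES pH 7.3. Detection: 460/530 nm fluorescence.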
# [6] = target: Glucocorticoid receptor (Homo sapiens) (UniProt P04150); experiment: GR-GFP Redistribution (AID 450;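 active = compounds whose dose series gives a full or clear partial fitted curve of increased nuclear translocation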; note: potency is the fitted concentration of half-maximal effect); conditions: U2OS GR-GFP nuclear translocation, laser cytometry, 2 h
# [7] = target: Glucocorticoid receptor (Homo sapiens) (UniProt P04150); experiment: GR-EFC Redistribution (AID 451; calls by dose curve; note: potency is the fitted concentration of half-maximal effect); conditions: CHO-K1 GR-EFC translocation, beta-gal luminescence, 2 h
# Procedure, shortened: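 CHO-K1 cells stably expressing nuclear-localized β-gal enzyme acceptor and GR fused C-terminally to the enzyme donor fragment; ligand-driven nuclear translocation restores β-gal by complementation. Compounds titrated up to 46 uM final, 2 h at 37 °C; luminescence read.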
# [8] = target: Mitogen-activated protein kinase 10 (Mus musculus) (UniProt Q61831); experiment: JNK3 AlphaScreen Assay (AID 530); conditions: JNK3 lysate, c-Jun phosphorylation; series mostly up to 11.4 µM;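 note: kinase came from lysate of stimulated human HepG2 cells; signal reports phosphorylation of biotinylated GST-cJun 1-79 at Ser73 with 10 µM ATP; % is set by controls: 0 for no effect and ±100 for the full control effect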
# Procedure, shortened: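 JNK3 came from HepG2 lysates pre-activated with IL-1beta and TNF-alpha and phosphorylated biotinylated GST-cJun (1-79) at 10 uM ATP, pH 7.6, room temperature. Compounds were titrated. AlphaScreen signal used anti-phospho-cJun (Ser73) antibody.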
# [9] = target: 3',5'-cyclic-AMP phosphodiesterase 4B (Homo sapiens) (UniProt Q07343); experiment: qHTS Assay for Inhibitors of PDE-IV (AID 607; active = well fitted activation curve with a large enough effect in the main read-out, with a control signal flat, not every such curve was filed as active; note: % of control where 0% means no effect); conditions: HEK293 ACTOne CNG channel cells, membrane potential fluorescence; series mostly up to 22.9 µM
# Procedure, shortened: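 Cell-based read-out of cAMP via a modified cyclic nucleotide-gated channel and membrane potential dye (535/590 nm) in HEK293 cells expressing PDE4 endogenously. Compounds tested up to 22.9 uM final; 100 uM RO 20-1724 reference.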
# Chain of 3',5'-cyclic-AMP phosphodiesterase 4B (Homo sapiens) (Q07343 whole entry, looked up): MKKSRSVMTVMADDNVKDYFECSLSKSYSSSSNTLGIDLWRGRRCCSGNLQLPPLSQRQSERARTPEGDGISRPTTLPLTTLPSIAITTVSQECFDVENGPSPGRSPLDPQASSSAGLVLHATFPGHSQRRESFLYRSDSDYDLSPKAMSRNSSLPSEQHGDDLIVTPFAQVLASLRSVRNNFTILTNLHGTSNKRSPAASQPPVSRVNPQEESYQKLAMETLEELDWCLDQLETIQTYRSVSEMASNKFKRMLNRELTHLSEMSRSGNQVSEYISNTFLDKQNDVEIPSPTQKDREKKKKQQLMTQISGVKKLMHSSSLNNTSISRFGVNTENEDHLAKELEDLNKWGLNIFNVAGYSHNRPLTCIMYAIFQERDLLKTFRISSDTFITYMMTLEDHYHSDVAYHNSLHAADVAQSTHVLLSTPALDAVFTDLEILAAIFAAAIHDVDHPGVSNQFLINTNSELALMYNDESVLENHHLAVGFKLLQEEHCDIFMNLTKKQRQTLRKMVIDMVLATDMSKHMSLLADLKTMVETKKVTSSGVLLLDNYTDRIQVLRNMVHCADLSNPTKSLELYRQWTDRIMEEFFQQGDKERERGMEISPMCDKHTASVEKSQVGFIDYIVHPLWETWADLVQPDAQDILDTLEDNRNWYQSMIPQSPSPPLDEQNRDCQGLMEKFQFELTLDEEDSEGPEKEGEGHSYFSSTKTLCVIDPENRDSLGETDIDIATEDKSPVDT
# Chain of Cytochrome P450 1A2 (Homo sapiens) (P05177 whole entry, looked up): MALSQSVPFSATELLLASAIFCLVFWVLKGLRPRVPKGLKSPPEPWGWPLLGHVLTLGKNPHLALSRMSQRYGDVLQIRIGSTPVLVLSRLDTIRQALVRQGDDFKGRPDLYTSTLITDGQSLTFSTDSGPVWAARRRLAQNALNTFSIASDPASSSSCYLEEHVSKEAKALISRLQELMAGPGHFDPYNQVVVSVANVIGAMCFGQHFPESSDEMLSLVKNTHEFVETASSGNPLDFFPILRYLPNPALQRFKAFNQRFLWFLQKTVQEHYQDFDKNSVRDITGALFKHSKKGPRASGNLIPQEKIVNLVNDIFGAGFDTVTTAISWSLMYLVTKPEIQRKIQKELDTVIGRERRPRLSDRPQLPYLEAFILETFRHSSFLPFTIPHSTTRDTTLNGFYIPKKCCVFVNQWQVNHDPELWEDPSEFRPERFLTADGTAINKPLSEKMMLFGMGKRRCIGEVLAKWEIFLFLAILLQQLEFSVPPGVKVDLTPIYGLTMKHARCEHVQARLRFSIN
# Chain of Glucocorticoid receptor (Homo sapiens) (P04150 whole entry, looked up, the tested form may be a part): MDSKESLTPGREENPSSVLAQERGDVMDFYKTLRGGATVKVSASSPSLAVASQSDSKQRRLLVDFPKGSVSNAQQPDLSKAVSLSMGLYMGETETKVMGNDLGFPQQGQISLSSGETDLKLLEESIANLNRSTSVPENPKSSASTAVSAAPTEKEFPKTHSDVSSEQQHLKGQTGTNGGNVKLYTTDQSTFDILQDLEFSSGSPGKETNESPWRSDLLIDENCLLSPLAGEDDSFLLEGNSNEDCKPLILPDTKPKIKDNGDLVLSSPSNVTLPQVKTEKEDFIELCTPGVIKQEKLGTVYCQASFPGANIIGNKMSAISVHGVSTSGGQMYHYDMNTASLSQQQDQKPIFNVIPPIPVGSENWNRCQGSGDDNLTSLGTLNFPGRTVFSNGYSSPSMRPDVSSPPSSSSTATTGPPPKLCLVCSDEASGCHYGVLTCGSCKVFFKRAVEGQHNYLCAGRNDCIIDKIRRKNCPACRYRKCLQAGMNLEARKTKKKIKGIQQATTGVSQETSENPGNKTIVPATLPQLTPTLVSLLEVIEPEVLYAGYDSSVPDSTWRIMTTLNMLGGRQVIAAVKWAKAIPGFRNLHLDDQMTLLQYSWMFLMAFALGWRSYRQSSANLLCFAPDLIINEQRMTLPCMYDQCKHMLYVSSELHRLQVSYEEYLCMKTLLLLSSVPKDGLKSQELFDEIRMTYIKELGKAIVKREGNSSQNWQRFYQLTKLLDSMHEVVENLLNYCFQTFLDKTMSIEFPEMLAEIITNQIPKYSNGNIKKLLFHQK
# Chain of Lysosomal acid glucosylceramidase (Homo sapiens) (P04062 whole entry, looked up): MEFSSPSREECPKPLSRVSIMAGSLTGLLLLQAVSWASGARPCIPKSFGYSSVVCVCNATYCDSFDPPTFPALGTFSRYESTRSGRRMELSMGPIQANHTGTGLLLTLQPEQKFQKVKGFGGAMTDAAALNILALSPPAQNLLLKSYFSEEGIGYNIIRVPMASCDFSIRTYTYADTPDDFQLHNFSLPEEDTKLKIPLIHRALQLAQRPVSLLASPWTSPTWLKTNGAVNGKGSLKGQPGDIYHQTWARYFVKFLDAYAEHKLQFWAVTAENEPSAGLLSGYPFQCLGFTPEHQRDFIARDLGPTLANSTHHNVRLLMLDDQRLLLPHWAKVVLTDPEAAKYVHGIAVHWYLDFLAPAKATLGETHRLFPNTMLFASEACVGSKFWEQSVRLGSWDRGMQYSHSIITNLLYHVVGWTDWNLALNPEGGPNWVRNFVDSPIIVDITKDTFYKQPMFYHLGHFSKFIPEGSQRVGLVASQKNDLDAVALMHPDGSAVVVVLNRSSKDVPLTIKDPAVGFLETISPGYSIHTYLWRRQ
SMILES,Potency [1] [µM],"activity change, negative = inhibition [2] [%]","activity change, negative = inhibition [3]","activity change, negative = inhibition [4] [%]","activity, negative = inhibition [5] [%]",Potency [6] [µM],Potency [7] [µM],Potency [8],Potency [9],Potency [3]
[Cu].[O-]/N=C1/C(=[OH+])Nc2ccccc21.[O-]Nc1c(O)[nH]c2ccccc12,> 11.4,3.32,-20.1% [at 2.29 µM],13.2,5.41,> 46,> 9.22,inactive,inactive,–
O=C(O)c1ccccc1/C=N\N=C1c2ccccc2-c2ccccc21,> 11.4,20.6,–,7.67,-13.9,> 46,> 9.22,inactive,inactive,0.316 µM (active)
Nc1ncnc2c1nc(-c1ccccc1)n2[C@H]1O[C@@H](CO)[C@@H](O)[C@H]1O,> 11.4,-9.23,-16.8% [at 2.29 µM],6.55,1.65,> 46,> 9.22,inactive,inactive,–
Cc1ccccc1S(=O)(=O)O[C@@H]1NS(=O)(=O)c2ccccc21,> 11.4,6.97,13.5% [at 2.29 µM],10.8,0.825,> 46,> 9.22,inactive,inactive,–
COc1ccc(C[N+](C)(C)N)cc1OC,> 11.4,0.59,–,-4.71,7.15,> 46,> 9.22,inactive,inactive,inactive
Nc1nc(-c2ccc3ccccc3c2)cc(-c2cc(-c3ccc4ccccc4c3)nc(N)n2)n1,> 11.4,-3.27,–,9.25,6.54,> 46,> 9.22,inactive,inactive,0.501 µM (active)
NC(N)=NC(N)=Nc1c(F)c(F)c(F)c(F)c1F,> 11.4,8.28,10.9% [at 2.29 µM],-23.3,3,> 46,> 9.22,inactive,inactive,–
Cc1ccc(NC(=O)c2ccccc2C(=O)O)cc1C,> 11.4,-1.74,–,-27.9,-5.42,> 46,> 9.22,inactive,inactive,3.98 µM (active)
Cc1[nH]c2ccccc2c1-c1cc(-c2cc(-c3c(C)[nH]c4ccccc34)nc(N)n2)nc(N)n1,> 11.4,-6.63,–,1.59,-4.41,> 46,> 9.22,inactive,inactive,0.398 µM (active)
O=C(O)[C@@H]1[C@@H](C(=O)Nc2ccccc2)[C@@H]2C=C[C@@H]1O2,> 11.4,3.5,-18.1% [at 2.29 µM],8.21,-5.22,> 46,> 9.22,inactive,inactive,–
CN(C)CCNS(=O)(=O)N(C)C,> 11.4,-0.375,–,3.58,4.72,> 46,> 9.22,inactive,inactive,inactive
O=C(O)c1ccc(OCc2ccccc2)c(Cl)c1,> 11.4,-4.15,-3.2% [at 2.29 µM],2.05,6.68,> 46,> 9.22,inactive,inactive,–
N[C@H](C(=O)O)[C@H](N)C(=O)O,> 11.4,9.49,–,-1.65,4.68,> 46,> 9.22,inactive,inactive,inactive
Cc1ccc(S(=O)(=O)N=Nc2c(O)[nH]c3cc(O)c(C(=O)O)cc23)cc1,> 11.4,-1.74,-15.8% [at 2.29 µM],7.79,0.979,> 46,> 9.22,inactive,inactive,–
CCCCN(c1ccccc1)c1ncnc2c1cnn2C,> 11.4,-1.19,–,12.1,5.06,> 46,> 9.22,inactive,inactive,0.631 µM (active)
